Laboratory results: paper PMC5540273 (PLoS ONE, 2017)

How the values were obtained:
Settings in all cases: concentration: 1 μM, replicates: in singlicate; n = 1
PRKCE = tested on: PRKCE
PRKCH = tested on: PRKCH
PRKCI = tested on: PRKCI
PRKCQ = tested on: PRKCQ
PRKD1 = tested on: PRKD1
PRKD2 = tested on: PRKD2
PRKD3 = tested on: PRKD3
PRKG1 = tested on: PRKG1
PRKG2 = tested on: PRKG2
PRKR = tested on: T1, PRKR
T1 construct: gene EIF2AK2

PRKX = tested on: PRKX
PRP4 = tested on: PRP4
PYK2 = tested on: T2, PYK2
T2 construct: gene PTK2B

QSK = tested on: QSK
RAF1 = tested on: RAF1
RET = tested on: RET
RIOK1 = tested on: RIOK1
RIOK2 = tested on: RIOK2
RIOK3 = tested on: RIOK3
RIPK1 = tested on: RIPK1
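Also: KINOMEscan kinase panel screen.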

SMILES: COc1cc(Nc2nccc(N3CCC(NC(=O)C4COc5ccccc5O4)C3)n2)cc(OC)c1OC (stereo not drawn) [GSK1379761]
- %Inh (PRKCE): 3%
- %Inh (PRKCH): 4%
- %Inh (PRKCI): 0%
- %Inh (PRKCQ): 0%
- %Inh (PRKD1): 0%
- %Inh (PRKD2): 10%
- %Inh (PRKD3): 0%
- %Inh (PRKG1): 0%
- %Inh (PRKG2): 3%
- %Inh (PRKR): 13%
- %Inh (PRKX): 15%
- %Inh (PRP4): 32%
- %Inh (PYK2): 18%
- %Inh (QSK): 2%
- %Inh (RAF1): 7%
- %Inh (RET): 2%
- %Inh (RIOK1): 66%
- %Inh (RIOK2): 0%
- %Inh (RIOK3): 43%
- %Inh (RIPK1): 7%

SMILES: CCC(=O)c1c(-c2ccccc2)c2cc(Cl)ccc2c(=O)n1Cc1ccc(C(=O)O)cc1
- %Inh (PRKCE): 0%
- %Inh (PRKCH): 0%
- %Inh (PRKCI): 0%
- %Inh (PRKCQ): 9%
- %Inh (PRKD1): 0%
- %Inh (PRKD2): 6%
- %Inh (PRKD3): 0%
- %Inh (PRKG1): 0%
- %Inh (PRKG2): 0%
- %Inh (PRKR): 0%
- %Inh (PRKX): 0%
- %Inh (PRP4): 0%
- %Inh (PYK2): 0%
- %Inh (QSK): 0%
- %Inh (RAF1): 26%
- %Inh (RET): 0%
- %Inh (RIOK1): 6%
- %Inh (RIOK2): 0%
- %Inh (RIOK3): 23%
- %Inh (RIPK1): 0%

SMILES: O=C(NCCNc1ccnc(Nc2ccc(F)cc2)n1)Nc1ccc2c(c1)OCO2 [GSK1379882]
- %Inh (PRKCE): 13%
- %Inh (PRKCH): 16%
- %Inh (PRKCI): 0%
- %Inh (PRKCQ): 3%
- %Inh (PRKD1): 0%
- %Inh (PRKD2): 7%
- %Inh (PRKD3): 0%
- %Inh (PRKG1): 0%
- %Inh (PRKG2): 0%
- %Inh (PRKR): 9%
- %Inh (PRKX): 30%
- %Inh (PRP4): 47%
- %Inh (PYK2): 9%
- %Inh (QSK): 0%
- %Inh (RAF1): 5%
- %Inh (RET): 0%
- %Inh (RIOK1): 15%
- %Inh (RIOK2): 0%
- %Inh (RIOK3): 15%
- %Inh (RIPK1): 25%

SMILES: Cc1nn2c(=O)cc(N3CCOCC3)nc2n1Cc1cccc(Cl)c1Cl [GSK2342769]
- %Inh (PRKCE): 0%
- %Inh (PRKCH): 21%
- %Inh (PRKCI): 5%
- %Inh (PRKCQ): 19%
- %Inh (PRKD1): 20%
- %Inh (PRKD2): 0%
- %Inh (PRKD3): 16%
- %Inh (PRKG1): 0%
- %Inh (PRKG2): 0%
- %Inh (PRKR): 0%
- %Inh (PRKX): 8%
- %Inh (PRP4): 15%
- %Inh (PYK2): 6%
- %Inh (QSK): 8%
- %Inh (RAF1): 15%
- %Inh (RET): 72%
- %Inh (RIOK1): 38%
- %Inh (RIOK2): 36%
- %Inh (RIOK3): 11%
- %Inh (RIPK1): 0%

SMILES: OCCCNc1nccc(-c2c(-c3cccc(C(F)(F)F)c3)nn3cc(C(F)(F)F)ccc23)n1 [GW630813]
- %Inh (PRKCE): 7%
- %Inh (PRKCH): 10%
- %Inh (PRKCI): 0%
- %Inh (PRKCQ): 0%
- %Inh (PRKD1): 22%
- %Inh (PRKD2): 10%
- %Inh (PRKD3): 0%
- %Inh (PRKG1): 0%
- %Inh (PRKG2): 0%
- %Inh (PRKR): 8%
- %Inh (PRKX): 0%
- %Inh (PRP4): 17%
- %Inh (PYK2): 5%
- %Inh (QSK): 0%
- %Inh (RAF1): 0%
- %Inh (RET): 11%
- %Inh (RIOK1): 38%
- %Inh (RIOK2): 0%
- %Inh (RIOK3): 14%
- %Inh (RIPK1): 0%

SMILES: COc1ccc(-c2cc3c(C)nc(N)nc3n([C@H]3CC[C@H](OCCO)CC3)c2=O)cn1
- %Inh (PRKCE): 14%
- %Inh (PRKCH): 0%
- %Inh (PRKCI): 18%
- %Inh (PRKCQ): 0%
- %Inh (PRKD1): 2%
- %Inh (PRKD2): 0%
- %Inh (PRKD3): 9%
- %Inh (PRKG1): 0%
- %Inh (PRKG2): 0%
- %Inh (PRKR): 0%
- %Inh (PRKX): 12%
- %Inh (PRP4): 0%
- %Inh (PYK2): 0%
- %Inh (QSK): 0%
- %Inh (RAF1): 0%
- %Inh (RET): 0%
- %Inh (RIOK1): 0%
- %Inh (RIOK2): 0%
- %Inh (RIOK3): 0%
- %Inh (RIPK1): 0%

SMILES: CCC(=O)c1c(-c2ccccc2)c2cc(Cl)ccc2c(=O)n1Cc1cc(C(=O)NC2CC2)n(C)n1
- %Inh (PRKCE): 20%
- %Inh (PRKCH): 0%
- %Inh (PRKCI): 0%
- %Inh (PRKCQ): 41%
- %Inh (PRKD1): 0%
- %Inh (PRKD2): 3%
- %Inh (PRKD3): 0%
- %Inh (PRKG1): 0%
- %Inh (PRKG2): 0%
- %Inh (PRKR): 0%
- %Inh (PRKX): 0%
- %Inh (PRP4): 0%
- %Inh (PYK2): 0%
- %Inh (QSK): 0%
- %Inh (RAF1): 40%
- %Inh (RET): 0%
- %Inh (RIOK1): 0%
- %Inh (RIOK2): 17%
- %Inh (RIOK3): 10%
- %Inh (RIPK1): 0%

SMILES: COc1cccc(C2=C(N(C)c3ccccc3)C(=O)NC2=O)c1 [SB-334865]
- %Inh (PRKCE): 25%
- %Inh (PRKCH): 5%
- %Inh (PRKCI): 7%
- %Inh (PRKCQ): 0%
- %Inh (PRKD1): 6%
- %Inh (PRKD2): 0%
- %Inh (PRKD3): 10%
- %Inh (PRKG1): 0%
- %Inh (PRKG2): 0%
- %Inh (PRKR): 0%
- %Inh (PRKX): 25%
- %Inh (PRP4): 41%
- %Inh (PYK2): 8%
- %Inh (QSK): 1%
- %Inh (RAF1): 12%
- %Inh (RET): 17%
- %Inh (RIOK1): 39%
- %Inh (RIOK2): 0%
- %Inh (RIOK3): 0%
- %Inh (RIPK1): 0%

SMILES: O=C(Nc1n[nH]c2cc(-c3ccccc3F)ccc12)C1CC1 [SB-733371]
- %Inh (PRKCE): 21%
- %Inh (PRKCH): 0%
- %Inh (PRKCI): 0%
- %Inh (PRKCQ): 0%
- %Inh (PRKD1): 0%
- %Inh (PRKD2): 0%
- %Inh (PRKD3): 0%
- %Inh (PRKG1): 0%
- %Inh (PRKG2): 0%
- %Inh (PRKR): 0%
- %Inh (PRKX): 0%
- %Inh (PRP4): 7%
- %Inh (PYK2): 15%
- %Inh (QSK): 6%
- %Inh (RAF1): 35%
- %Inh (RET): 0%
- %Inh (RIOK1): 50%
- %Inh (RIOK2): 0%
- %Inh (RIOK3): 63%
- %Inh (RIPK1): 78%

SMILES: Cl.c1ccc(Cn2cnc3cc(Nc4ncnc5ccccc45)ccc32)cc1 [GW272142]
- %Inh (PRKCE): 4%
- %Inh (PRKCH): 0%
- %Inh (PRKCI): 0%
- %Inh (PRKCQ): 0%
- %Inh (PRKD1): 0%
- %Inh (PRKD2): 1%
- %Inh (PRKD3): 0%
- %Inh (PRKG1): 0%
- %Inh (PRKG2): 0%
- %Inh (PRKR): 0%
- %Inh (PRKX): 31%
- %Inh (PRP4): 28%
- %Inh (PYK2): 10%
- %Inh (QSK): 0%
- %Inh (RAF1): 3%
- %Inh (RET): 3%
- %Inh (RIOK1): 35%
- %Inh (RIOK2): 0%
- %Inh (RIOK3): 38%
- %Inh (RIPK1): 8%

SMILES: O=C1NC(=O)C(c2ccccc2)=C1Nc1cccc(O)c1 [SB-390534]
- %Inh (PRKCE): 17%
- %Inh (PRKCH): 0%
- %Inh (PRKCI): 9%
- %Inh (PRKCQ): 0%
- %Inh (PRKD1): 0%
- %Inh (PRKD2): 3%
- %Inh (PRKD3): 0%
- %Inh (PRKG1): 8%
- %Inh (PRKG2): 2%
- %Inh (PRKR): 100%
- %Inh (PRKX): 0%
- %Inh (PRP4): 0%
- %Inh (PYK2): 12%
- %Inh (QSK): 9%
- %Inh (RAF1): 13%
- %Inh (RET): 0%
- %Inh (RIOK1): 0%
- %Inh (RIOK2): 0%
- %Inh (RIOK3): 0%
- %Inh (RIPK1): 0%

SMILES: Cc1cccc(-c2nc(Nc3ccc4c(cnn4C)c3)c3ccccc3n2)n1 [GW876731]
- %Inh (PRKCE): 15%
- %Inh (PRKCH): 0%
- %Inh (PRKCI): 0%
- %Inh (PRKCQ): 0%
- %Inh (PRKD1): 99.2%
- %Inh (PRKD2): 99.6%
- %Inh (PRKD3): 90.2%
- %Inh (PRKG1): 9%
- %Inh (PRKG2): 0%
- %Inh (PRKR): 0%
- %Inh (PRKX): 0%
- %Inh (PRP4): 0%
- %Inh (PYK2): 0%
- %Inh (QSK): 0%
- %Inh (RAF1): 29%
- %Inh (RET): 4%
- %Inh (RIOK1): 0%
- %Inh (RIOK2): 0%
- %Inh (RIOK3): 0%
- %Inh (RIPK1): 0%

SMILES: COc1ccc(-c2coc3ccc(-c4nnc(SCc5cccc(C#N)c5)o4)cc23)cc1
- %Inh (PRKCE): 0%
- %Inh (PRKCH): 0%
- %Inh (PRKCI): 0%
- %Inh (PRKCQ): 31%
- %Inh (PRKD1): 0%
- %Inh (PRKD2): 23%
- %Inh (PRKD3): 0%
- %Inh (PRKG1): 0%
- %Inh (PRKG2): 21%
- %Inh (PRKR): 0%
- %Inh (PRKX): 0%
- %Inh (PRP4): 18%
- %Inh (PYK2): 0%
- %Inh (QSK): 0%
- %Inh (RAF1): 14%
- %Inh (RET): 16%
- %Inh (RIOK1): 0%
- %Inh (RIOK2): 5%
- %Inh (RIOK3): 11%
- %Inh (RIPK1): 0%

SMILES: Cl.NS(=O)(=O)c1cccc(Nc2cc(-c3ccc(F)cc3)n[nH]2)c1 [GW824645]
- %Inh (PRKCE): 12%
- %Inh (PRKCH): 0%
- %Inh (PRKCI): 0%
- %Inh (PRKCQ): 0%
- %Inh (PRKD1): 0%
- %Inh (PRKD2): 5%
- %Inh (PRKD3): 0%
- %Inh (PRKG1): 0%
- %Inh (PRKG2): 0%
- %Inh (PRKR): 0%
- %Inh (PRKX): 0%
- %Inh (PRP4): 0%
- %Inh (PYK2): 0%
- %Inh (QSK): 0%
- %Inh (RAF1): 10%
- %Inh (RET): 0%
- %Inh (RIOK1): 0%
- %Inh (RIOK2): 0%
- %Inh (RIOK3): 11%
- %Inh (RIPK1): 0%

SMILES: O=C(NCc1cccs1)c1cc(C(=O)c2c(Cl)cccc2Cl)c[nH]1 [GW823670]
- %Inh (PRKCE): 9%
- %Inh (PRKCH): 0%
- %Inh (PRKCI): 0%
- %Inh (PRKCQ): 0%
- %Inh (PRKD1): 35%
- %Inh (PRKD2): 3%
- %Inh (PRKD3): 13%
- %Inh (PRKG1): 0%
- %Inh (PRKG2): 0%
- %Inh (PRKR): 0%
- %Inh (PRKX): 0%
- %Inh (PRP4): 0%
- %Inh (PYK2): 0%
- %Inh (QSK): 0%
- %Inh (RAF1): 0%
- %Inh (RET): 2%
- %Inh (RIOK1): 5%
- %Inh (RIOK2): 0%
- %Inh (RIOK3): 0%
- %Inh (RIPK1): 0%
